Results filed as inconclusive are left out. Unmarked numbers belong to inactive results. Active and inactive are the calls of the source. Calls follow the shape of the dose curve; as a rule, active = well fitted cell-killing curve with a large enough effect in the repeat runs; inconclusive = weak or mixed curves, or effect the other way; inactive = flat fitted curve, though single readings scatter.
% is scaled to controls: 0 for no effect and ±100 for the full control effect.

A short description of the test: qHTS assay to identify small molecule antagonists of the estrogen receptor alpha (ER-alpha) signaling pathway using the BG1 cell line in the presence of 0.1 nM 17-beta-estradiol - cell viability counter screen (AID 1259241). Also: nearly all actives have a fitted effect of over 40% in size. Conditions: VM7Luc4E2 (BG1) viability, CellTiter-Fluor protease, 22 h, 0.1 nM estradiol agonist added; series mostly up to 92.4 µM; activity change, negative = cytotoxicity: at the top concentration. From the text:
National Center for Advancing Translational Sciences [NCATS]
NIH Chemical Genomics Center [NCGC]
U.S. Environmental Protection Agency [EPA]
National Institutes of Environmental Health Sciences [NIEHS]
National Toxicology Program [NTP]
U.S. Food and Drug Administration [FDA]
Estrogen receptor (ER), a member of the nuclear hormone receptor plays an important role in development, metabolic homeostasis and reproduction. Two subtypes of ER, ER-alpha and ER-beta, have similar expression patterns with some uniqueness in both types. Endocrine disrupting chemicals (EDCs) and their interactions with steroid hormone receptors like ER causes disruption of normal endocrine function. Therefore, it is important to understand the effect of environmental chemicals in ER signaling pathway. For identifying ER antagonists, VM7Luc4E2 cell line was used to screen against Tox21 compound libraries.
VM7Luc4E2 cell line (provided by Denison MS, University of California) endogenously express full-length ER-alpha and is stably transfected with a plasmid containing four estrogen responsive elements (ERE) upstream of a luciferase reporter gene. The current screening for identification of ER-alpha inhibitors against Tox21 compound libraries used lower concentration (0.1 nM) of 17beta-Estradiol as a stimulator. The cytotoxicity of the Tox21 compound libraries against VM7Luc4E2 cell line was tested by measuring live-cell protease activity using CellTiter-Fluor assay in the same wells.
Tox21 Assay Protocol Summary:
VM7Luc4E2 cells were cultured in phenol red free assay medium containing 10% charcoal stripped FBS for 5 days prior to the assay. The cells were dispensed at 4,000 cells/well in 4 uL of assay medium into white wall/solid-bottom 1536-well plates (Corning Life Sciences, Corning, NY) using a Multidrop Combi (ThermoFisher Scientific, Waltham, MA) dispenser. After the assay plates were incubated at 37C and 5% CO2 for 24 hr, 23 nL of compounds dissolved in DMSO, positive controls or DMSO only was transferred to the assay plates by a Pintool station (Kalypsys, San Diego, CA). The transfer of compounds was followed by the addition of 1 uL of 0.1 nM (final concentration) agonist (17beta-Estradiol)/assay medium using a Flying Reagent Dispenser (FRD, Aurora Discovery, San Diego, CA). The plates were incubated at 37C and 5% CO2 for 22 hr. For cytotoxicity assay, 1 uL of CellTiter-Fluor reagent (Promega Corporation, Madison, WI) was added to each well using the FRD and after 30 min incubation at 37C and 5% CO2, The fluorescence intensity was measured using ViewLux plate reader (PerkinElmer, Shelton, CT).
On the technique in general: In qHTS, concentration-response curves come from the screen itself.
For the compound `CC(C)OC(=O)c1ccccc1`, the “activity change, negative = cytotoxicity” value was -1.59%.
The same measure, in the same setting: for `COC(=O)c1ccc(C)cc1C1=NC(C)(C(C)C)C(=O)N1` (stereo not given) the value was -8.47%; for `CC(=O)Nc1c(I)cc(I)c(C(=O)O)c1I`, 8.77% [at 42.5 µM].
As to `CO[Si](CCCOCC1CO1)(OC)OC` (stereo not given), the outcome was inactive.
Regarding `CN1N=C(C(N)=O)CCC1=O`, the “activity change, negative = cytotoxicity” value is 3.57% [at 42.5 µM].
Still for that read-out and setting: the same measure for `CCN(CC)CCNC(=O)c1cc(S(C)(=O)=O)ccc1OC`: 2.68% [at 42.5 µM]; for `CC(C)(c1ccc(O)cc1)c1ccc(O)cc1`: -9.4%.
As for `NCCc1cnc[nH]1`, the “activity change, negative = cytotoxicity” value was 1.97% [at 42.5 µM].
Still for that read-out and setting: the same measure for `CC(=O)OCC(CCn1cnc2cnc(N)nc21)COC(C)=O`: 0.212% [at 42.5 µM]; for `CC(C)c1cc2c(cc1S(=O)(=O)O)[C@@]1(C)CCC[C@@](C)(C(=O)O)[C@@H]1CC2`: 4.68% [at 42.5 µM].
`COC(=O)NN`: the “activity change, negative = cytotoxicity” value is -10.8%.
Same read-out and setting: the same measure for `c1cnc(N2CCN(Cc3ccc4c(c3)OCO4)CC2)nc1`: -0.126% [at 42.5 µM]; for `CC(=O)CC(C)(C)C1CCCCC1`: 13%; for `CC(NC(CCc1ccccc1)C(=O)O)C(=O)N1C(=O)N(C)CC1C(=O)O` (stereo not given): 3.14% [at 42.5 µM].
On the same count and under the same terms, for `CCCCNC(=O)NCCCC` the value was -5.94%; for `C[N+](C)(C)CC(O)CC(=O)[O-]` (stereo not given), 0.149% [at 42.5 µM].
The same measure, in the same setting: the same measure for `Cc1cccn2c(=O)c(-c3nnn[nH]3)cnc12`: 2.88% [at 19 µM]; for `N[C@@H](C(=O)N[C@@H]1C(=O)N2C(C(=O)O)=C(Cl)CS[C@H]12)c1ccccc1`: 0.43% [at 8.39 µM]; for `CCn1ccnc1CC1COc2ccccc2O1` (stereo not given): -4.03% [at 42.5 µM].
Take `O=C1CCCCCCCCCCCN1`: the result was inactive.
For the compound `Nc1ccccc1S(=O)(=O)O`, the “activity change, negative = cytotoxicity” value is 0%.
In the case of `COc1nc(N)nc2c1ncn2[C@@H]1O[C@H](CO)[C@@H](O)[C@@H]1O`, the “activity change, negative = cytotoxicity” value is 3.67% [at 42.5 µM].
On the same count and under the same terms, the same measure for `N=c1nc(N2CCCCC2)cc(N)n1O`: 1.2% [at 42.5 µM].
Still for that read-out and setting: for `CCCN1CCCC[C@H]1C(=O)Nc1c(C)cccc1C` the value was -2.55% [at 42.5 µM]; for `CCCCCOC(=O)CCCCC`, 0.983%.
Regarding `CC(=O)OC/C=C(\C)CC/C=C(\C)CCC=C(C)C`, the result was inactive.
For the compound `CC(C(=O)O)c1ccc(CC2CCCC2=O)cc1` (stereo not given), the “activity change, negative = cytotoxicity” value is -3.15% [at 42.5 µM].
The same measure, in the same setting: the same measure for `CN1C(=O)N(C)C(O)C1O` (stereo not given): 0.17%.
The same measure, in the same setting: for `CC(=O)OCC(=O)[C@@]1(O)CCC2C3CCC4=CC(=O)CC[C@]4(C)C3[C@@H](O)C[C@@]21C` (stereo not given in full) the value was 1.95% [at 42.5 µM]; for `CCN1CCC[C@H]1CNC(=O)c1c(O)c(Cl)cc(Cl)c1OC`, -6.49% [at 42.5 µM].
The same measure, in the same setting: the same measure for `C1CN(CCOCCN2CCOCC2)CCO1`: 2.27%; for `CCCCCCCCCCCCCC=O`: 4.83% [at 8.39 µM].
As to `CC/C=C\CC/C=C/C(OCC)OCC`, the “activity change, negative = cytotoxicity” value was -13.2%.
Same read-out and setting: the same measure for `N[C@H](C(=O)O)c1ccc(O)cc1`: 8.37% [at 19 µM]; for `NS(=O)(=O)c1cc(C(=O)NN2C[C@H]3[C@H]4CCC(C4)[C@H]3C2)ccc1Cl`: 0.884% [at 42.5 µM]; for `CCOc1ccc(C(=O)OCCN(CC)CC)cc1`: 0.485% [at 42.5 µM].
Regarding `OCCOc1ccc(OCCO)cc1`, the “activity change, negative = cytotoxicity” value is 1.3%.
On the same count and under the same terms, the same measure for `CCSC(=O)N(CC(C)C)CC(C)C`: 4.93%; for `N[C@H]1CN(c2c(F)cc3c(=O)c(C(=O)O)cn(C4C[C@H]4F)c3c2Cl)CC12CC2` (stereo not given in full): 0.432% [at 42.5 µM].
Regarding `O=C1CCCN1C1CCCCC1`, the “activity change, negative = cytotoxicity” value was 0.409%.

The values above are taken from PubChem BioAssay (Tox21).
